Measured values taken from ChEMBL document CHEMBL3988442, “University of Dundee, Small-Polar-MMV Screening Library” (2021).
For some assays here: Measured potencies and affinities stand elsewhere.

Key:
[1] = target: T1, Methionyl-tRNA synthetase, putative (Leishmania donovani (strain BPK282A1)) (UniProt E9BF75); assay: Leishmania donovani Methionine tRNA synthetase (LdMetRS):v7. Dose response assay; type: functional; parameters: conc 80 nM, time 150 minutes
T1 sequence (whole entry): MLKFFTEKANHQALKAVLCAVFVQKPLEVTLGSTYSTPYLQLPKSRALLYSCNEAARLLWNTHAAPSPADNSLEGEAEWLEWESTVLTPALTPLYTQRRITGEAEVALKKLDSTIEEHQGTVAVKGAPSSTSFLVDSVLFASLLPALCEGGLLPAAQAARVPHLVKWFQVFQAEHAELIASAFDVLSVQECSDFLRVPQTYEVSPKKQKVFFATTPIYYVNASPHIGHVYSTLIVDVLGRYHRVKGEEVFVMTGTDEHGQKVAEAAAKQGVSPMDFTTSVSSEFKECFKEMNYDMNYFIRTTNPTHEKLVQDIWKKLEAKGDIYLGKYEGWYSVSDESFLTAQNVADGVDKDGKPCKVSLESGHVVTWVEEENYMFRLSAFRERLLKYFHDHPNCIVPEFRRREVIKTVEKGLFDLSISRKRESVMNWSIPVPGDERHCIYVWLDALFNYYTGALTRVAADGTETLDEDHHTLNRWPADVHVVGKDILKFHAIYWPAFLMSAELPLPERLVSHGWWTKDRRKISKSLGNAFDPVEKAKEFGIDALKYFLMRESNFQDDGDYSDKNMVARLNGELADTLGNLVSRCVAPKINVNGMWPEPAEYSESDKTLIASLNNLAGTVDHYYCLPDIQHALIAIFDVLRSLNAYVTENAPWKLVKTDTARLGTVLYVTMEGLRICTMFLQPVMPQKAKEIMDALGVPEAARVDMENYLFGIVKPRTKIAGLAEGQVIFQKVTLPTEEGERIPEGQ

[2] = target: Protein translocase subunit SecA (Escherichia coli (strain K12)) (UniProt P10408); assay: Assay to Identify E. coli SecA ATPase Inhibitors; type: functional; parameters: scale not given: direction of the effect not stated beside the values; conditions: 30 µM
[3] = target: T2, Ubiquitin-activating enzyme e1, putative (Leishmania donovani (strain BPK282A1)) (UniProt E9BSI1); assay: Leishmania donovani Ubiquitin Activating Enzyme (LdE1); type: functional; parameters: scale not given: direction of the effect not stated beside the values; conditions: 30 µM
T2 sequence (whole entry): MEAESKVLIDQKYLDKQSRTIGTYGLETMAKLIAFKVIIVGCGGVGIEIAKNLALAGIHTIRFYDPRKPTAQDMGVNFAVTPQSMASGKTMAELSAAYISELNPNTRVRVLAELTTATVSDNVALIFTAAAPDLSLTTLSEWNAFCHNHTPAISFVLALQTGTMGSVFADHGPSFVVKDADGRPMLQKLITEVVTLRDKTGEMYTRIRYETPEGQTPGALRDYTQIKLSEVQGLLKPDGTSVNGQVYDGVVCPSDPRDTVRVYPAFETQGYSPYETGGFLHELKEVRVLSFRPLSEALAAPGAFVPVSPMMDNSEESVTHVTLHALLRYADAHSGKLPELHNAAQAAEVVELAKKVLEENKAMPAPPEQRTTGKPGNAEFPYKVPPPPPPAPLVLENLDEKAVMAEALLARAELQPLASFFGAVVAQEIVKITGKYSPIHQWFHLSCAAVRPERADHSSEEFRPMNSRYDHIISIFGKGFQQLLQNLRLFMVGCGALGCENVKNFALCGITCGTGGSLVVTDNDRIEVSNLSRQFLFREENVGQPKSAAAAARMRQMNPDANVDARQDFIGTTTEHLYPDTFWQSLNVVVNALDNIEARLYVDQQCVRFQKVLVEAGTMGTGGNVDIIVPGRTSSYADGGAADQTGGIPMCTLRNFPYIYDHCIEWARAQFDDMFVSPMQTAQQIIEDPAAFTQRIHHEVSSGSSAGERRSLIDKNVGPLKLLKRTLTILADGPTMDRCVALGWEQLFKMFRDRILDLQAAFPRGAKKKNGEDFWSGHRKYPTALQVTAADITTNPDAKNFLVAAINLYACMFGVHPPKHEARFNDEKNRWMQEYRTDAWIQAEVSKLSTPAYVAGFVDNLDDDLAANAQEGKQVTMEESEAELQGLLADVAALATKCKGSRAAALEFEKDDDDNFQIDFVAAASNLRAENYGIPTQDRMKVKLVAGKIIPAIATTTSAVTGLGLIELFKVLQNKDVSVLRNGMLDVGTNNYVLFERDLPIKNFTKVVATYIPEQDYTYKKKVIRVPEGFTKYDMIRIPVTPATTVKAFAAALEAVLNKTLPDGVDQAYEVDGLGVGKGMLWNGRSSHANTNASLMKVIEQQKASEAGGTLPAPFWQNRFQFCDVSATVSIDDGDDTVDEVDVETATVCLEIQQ

[4] = target: AMP-activated protein kinase, AMPK (Homo sapiens) (UniProt P54646+O43741+P54619+Q9UGJ0+Q9Y478+Q13131+Q9UGI9); assay: AMP-dependent Kinase enzyme assay. An in vitro enzyme assay that detects ADP turnover that is directly proportional to AMPK activity. This uses naive AMPK that is activated during the assay with MK-8722; type: functional; parameters: scale not given: direction of the effect not stated beside the values; conditions: 30 µM
[5] = target: Sialic acid-binding Ig-like lectin 9 (Homo sapiens) (UniProt Q9Y336); assay: Hs-Siglec9 ALPHAscreen SOP 20170721; parameters: scale not given: direction of the effect not stated beside the values; conditions: 10 µM
Trypanosoma cruzi = assay: Trypanosoma cruzi phosphomannomutase and mannose-1-phosphate guanylyltransferase assay; type: functional; parameters: scale not given: direction of the effect not stated beside the values; conditions: 10 µM
[6] = target: T3, Arginase-2, mitochondrial (Homo sapiens) (UniProt P78540); assay: in vitro enzyme assay to detect the production of urea directly proportional to the activity of Arginase II; type: functional; parameters: scale not given: in the data most compounds retested in dose-response had high values
T3 sequence (whole entry): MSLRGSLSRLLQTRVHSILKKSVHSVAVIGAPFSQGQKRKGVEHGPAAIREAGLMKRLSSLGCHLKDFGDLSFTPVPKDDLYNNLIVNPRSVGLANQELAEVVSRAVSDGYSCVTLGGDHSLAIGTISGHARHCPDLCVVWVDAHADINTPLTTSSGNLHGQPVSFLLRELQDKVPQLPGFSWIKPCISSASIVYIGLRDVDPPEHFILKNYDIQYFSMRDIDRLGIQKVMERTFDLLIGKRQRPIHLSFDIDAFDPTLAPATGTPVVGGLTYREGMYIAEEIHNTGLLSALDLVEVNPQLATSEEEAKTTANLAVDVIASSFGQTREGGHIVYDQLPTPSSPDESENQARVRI

[7] = target: T4, Proteasome subunit beta (Trypanosoma cruzi) (UniProt O96673); assay: Trypanosoma cruzi proteasome chymotrypsin-like activity (TcProtChymo) assay.; type: functional; parameters: scale not given: in the data most compounds retested in dose-response had high values; conditions: 9.37 µM
T4 sequence (whole entry): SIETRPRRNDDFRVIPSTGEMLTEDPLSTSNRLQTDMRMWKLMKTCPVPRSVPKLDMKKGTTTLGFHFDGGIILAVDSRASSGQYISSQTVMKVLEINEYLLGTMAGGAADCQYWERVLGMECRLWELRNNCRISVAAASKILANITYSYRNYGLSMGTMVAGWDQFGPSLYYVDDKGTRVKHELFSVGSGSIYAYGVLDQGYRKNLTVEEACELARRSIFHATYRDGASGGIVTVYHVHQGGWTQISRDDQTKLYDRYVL

Homo sapiens = species: Homo sapiens; assay: To identify inhibition of the IFN signalling (Jak-Stat) pathway via expression of an eGFP reporter gene under the control of an IFN-stimulated response element (ISRE) containing MxA promoter.; type: functional; parameters: scale not given: direction of the effect not stated beside the values; conditions: 30 µM
[8] = target: T5, Tyrosyl-tRNA synthetase, putative (Trypanosoma cruzi (strain CL Brener)) (UniProt Q4DSP6); assay: Trypanosoma cruzi tyrosyl tRNA synthetase (TcYRS) _High Tyrosine SOP; type: functional; parameters: scale not given: in the data most compounds retested in dose-response had high values; conditions: 30 µM
T5 sequence (whole entry): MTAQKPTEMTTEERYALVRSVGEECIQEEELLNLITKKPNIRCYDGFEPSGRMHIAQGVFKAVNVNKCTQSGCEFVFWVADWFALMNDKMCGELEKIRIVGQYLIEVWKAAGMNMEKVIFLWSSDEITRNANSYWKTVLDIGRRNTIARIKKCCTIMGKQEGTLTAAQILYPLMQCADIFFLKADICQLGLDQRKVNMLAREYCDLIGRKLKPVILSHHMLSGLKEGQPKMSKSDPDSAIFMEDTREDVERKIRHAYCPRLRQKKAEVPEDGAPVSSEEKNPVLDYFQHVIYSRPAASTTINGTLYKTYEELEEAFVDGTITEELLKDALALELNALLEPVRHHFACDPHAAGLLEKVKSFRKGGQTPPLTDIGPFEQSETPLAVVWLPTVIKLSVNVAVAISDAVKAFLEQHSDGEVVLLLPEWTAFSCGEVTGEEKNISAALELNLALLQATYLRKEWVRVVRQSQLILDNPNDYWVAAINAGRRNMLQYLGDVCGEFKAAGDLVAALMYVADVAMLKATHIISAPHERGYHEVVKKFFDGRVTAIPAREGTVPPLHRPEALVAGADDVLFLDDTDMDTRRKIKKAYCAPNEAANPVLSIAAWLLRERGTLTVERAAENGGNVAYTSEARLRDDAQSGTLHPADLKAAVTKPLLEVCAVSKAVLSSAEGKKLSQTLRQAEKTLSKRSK

[9] = target: T5, Tyrosyl-tRNA synthetase, putative (Trypanosoma cruzi (strain CL Brener)); assay: Trypanosoma cruzi tyrosyl tRNA synthetase (TcYRS) SOP; type: functional; parameters: scale not given: direction of the effect not stated beside the values; conditions: 30 µM
[10] = target: Chromo domain-containing protein 1 (Saccharomyces cerevisiae (strain ATCC 204508 / S288c) (Baker's yeast)) (UniProt P32657); assay: ScCHD-1 Enzyme Inhibition Assay; type: functional; parameters: scale not given: in the data most compounds retested in dose-response had high values; conditions: 30 µM
Sequence of Chromo domain-containing protein 1 (Saccharomyces cerevisiae (strain ATCC 204508 / S288c) (Baker's yeast)) (P32657 whole entry, the tested form may be a part): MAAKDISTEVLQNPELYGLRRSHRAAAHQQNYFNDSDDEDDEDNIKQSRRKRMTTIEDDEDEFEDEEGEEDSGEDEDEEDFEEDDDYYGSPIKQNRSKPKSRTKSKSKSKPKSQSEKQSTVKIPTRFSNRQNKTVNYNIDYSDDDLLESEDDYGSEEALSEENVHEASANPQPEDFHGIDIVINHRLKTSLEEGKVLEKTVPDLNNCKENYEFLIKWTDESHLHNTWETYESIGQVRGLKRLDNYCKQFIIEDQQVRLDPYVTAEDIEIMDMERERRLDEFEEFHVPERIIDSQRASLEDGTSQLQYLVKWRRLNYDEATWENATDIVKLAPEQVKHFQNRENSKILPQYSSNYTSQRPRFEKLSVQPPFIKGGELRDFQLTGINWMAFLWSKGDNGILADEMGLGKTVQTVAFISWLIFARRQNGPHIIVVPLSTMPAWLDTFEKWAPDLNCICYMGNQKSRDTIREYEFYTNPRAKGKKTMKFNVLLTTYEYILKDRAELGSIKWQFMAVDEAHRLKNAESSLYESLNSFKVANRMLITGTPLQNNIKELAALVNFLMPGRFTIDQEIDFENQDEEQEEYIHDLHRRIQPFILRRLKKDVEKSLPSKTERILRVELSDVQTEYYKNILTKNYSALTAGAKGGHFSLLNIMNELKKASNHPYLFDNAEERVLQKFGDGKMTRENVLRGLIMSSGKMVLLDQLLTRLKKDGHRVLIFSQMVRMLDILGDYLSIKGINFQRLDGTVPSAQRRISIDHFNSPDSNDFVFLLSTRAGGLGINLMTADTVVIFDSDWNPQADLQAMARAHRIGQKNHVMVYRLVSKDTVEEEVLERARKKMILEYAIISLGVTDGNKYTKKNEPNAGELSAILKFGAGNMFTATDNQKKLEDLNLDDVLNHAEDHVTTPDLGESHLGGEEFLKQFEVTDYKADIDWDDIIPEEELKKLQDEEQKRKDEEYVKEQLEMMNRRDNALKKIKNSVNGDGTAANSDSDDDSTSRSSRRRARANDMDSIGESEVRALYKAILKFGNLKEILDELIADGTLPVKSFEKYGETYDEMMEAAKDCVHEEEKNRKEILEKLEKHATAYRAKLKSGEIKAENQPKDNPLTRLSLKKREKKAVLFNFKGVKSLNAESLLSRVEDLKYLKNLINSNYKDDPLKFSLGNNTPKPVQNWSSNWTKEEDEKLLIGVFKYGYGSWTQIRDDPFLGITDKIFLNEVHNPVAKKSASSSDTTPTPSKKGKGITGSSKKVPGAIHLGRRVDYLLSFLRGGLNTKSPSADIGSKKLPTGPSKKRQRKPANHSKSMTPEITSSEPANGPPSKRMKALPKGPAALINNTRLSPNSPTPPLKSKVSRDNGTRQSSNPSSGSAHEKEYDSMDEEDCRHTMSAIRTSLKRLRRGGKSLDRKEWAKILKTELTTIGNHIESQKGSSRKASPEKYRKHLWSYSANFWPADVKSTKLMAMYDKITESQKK

Sequence of Sialic acid-binding Ig-like lectin 9 (Homo sapiens) (Q9Y336 whole entry): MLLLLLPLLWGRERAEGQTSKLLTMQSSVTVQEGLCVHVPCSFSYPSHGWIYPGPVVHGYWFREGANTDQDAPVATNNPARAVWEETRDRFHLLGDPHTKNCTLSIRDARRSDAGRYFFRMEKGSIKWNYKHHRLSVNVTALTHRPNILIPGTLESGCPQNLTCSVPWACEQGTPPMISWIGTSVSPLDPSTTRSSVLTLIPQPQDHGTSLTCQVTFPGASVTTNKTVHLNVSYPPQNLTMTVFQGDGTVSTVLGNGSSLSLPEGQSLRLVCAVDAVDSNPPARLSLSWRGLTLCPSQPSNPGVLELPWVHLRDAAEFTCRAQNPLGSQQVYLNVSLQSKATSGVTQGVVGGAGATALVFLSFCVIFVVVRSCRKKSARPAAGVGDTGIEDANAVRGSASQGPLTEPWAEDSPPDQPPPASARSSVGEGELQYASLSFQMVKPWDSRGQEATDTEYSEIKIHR
Sequence of Protein translocase subunit SecA (Escherichia coli (strain K12)) (P10408 whole entry): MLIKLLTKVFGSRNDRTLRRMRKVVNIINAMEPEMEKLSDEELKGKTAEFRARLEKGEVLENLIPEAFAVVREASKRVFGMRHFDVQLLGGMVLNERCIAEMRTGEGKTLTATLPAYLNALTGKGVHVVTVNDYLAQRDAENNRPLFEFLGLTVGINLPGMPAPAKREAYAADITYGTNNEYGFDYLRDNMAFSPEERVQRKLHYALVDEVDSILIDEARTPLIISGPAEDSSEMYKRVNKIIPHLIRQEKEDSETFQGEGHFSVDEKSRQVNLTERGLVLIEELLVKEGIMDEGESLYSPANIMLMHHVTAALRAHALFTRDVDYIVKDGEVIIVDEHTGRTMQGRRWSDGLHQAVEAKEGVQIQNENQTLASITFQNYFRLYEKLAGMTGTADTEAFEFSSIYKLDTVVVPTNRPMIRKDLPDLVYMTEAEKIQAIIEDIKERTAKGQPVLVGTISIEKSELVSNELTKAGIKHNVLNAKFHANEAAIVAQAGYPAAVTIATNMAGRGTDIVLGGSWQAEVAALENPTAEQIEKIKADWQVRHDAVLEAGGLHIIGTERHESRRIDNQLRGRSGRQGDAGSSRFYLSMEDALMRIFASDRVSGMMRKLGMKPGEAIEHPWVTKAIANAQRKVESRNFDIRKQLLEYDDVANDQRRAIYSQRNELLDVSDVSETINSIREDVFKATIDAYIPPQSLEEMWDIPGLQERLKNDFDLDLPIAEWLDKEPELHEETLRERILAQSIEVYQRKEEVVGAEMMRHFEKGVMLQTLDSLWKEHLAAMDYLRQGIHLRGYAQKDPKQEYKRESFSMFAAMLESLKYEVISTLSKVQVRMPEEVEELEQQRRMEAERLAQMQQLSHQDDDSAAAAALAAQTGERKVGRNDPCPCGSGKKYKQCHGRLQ

Q: Which results are given for `O=C(CCC1CCCC1)N1CCC(c2ncc3c(n2)CCNC3)CC1`?
A: PXC50 ([1]; MAX_EFFECT 18.13380282): < 4; PXC50 ([1]; MAX_EFFECT 20.42755344): < 4; Percent Effect [2]: -7.04%; Percent Effect [3]: 14.9%; Percent Effect [4]: 0.0771%; Percent Effect [5]: 5.51%; Percent Effect (Trypanosoma cruzi): 2.57%; Percent Effect ([6]; 33.3 µM): -6.26%; Percent Effect [7]: 8.42%; Percent Effect (Homo sapiens): 31.7%; Percent Effect [8]: 10.8%; Percent Effect [9]: 19.5%; Percent Effect [10]: -23.3%

Q: `Cc1nc(NCc2nnc(C)n2C)c2c(CC(C)C)csc2n1` was tested. Which PXC50 ([1]; MAX_EFFECT 10.70496084) did it give?
A: < 4

Q: And the PXC50 ([1]; MAX_EFFECT 13.5770235)?
A: < 4

Q: What about the Percent Effect [4] of the same compound?
A: 1.71%

Q: What does the source list for `Cn1cc(CN2CCC(F)(F)C3(CCN(c4cnccn4)C3)C2)cn1` (stereo not drawn)?
A: PXC50 ([1]; MAX_EFFECT 6.650831354): < 4; PXC50 ([1]; MAX_EFFECT 15.31690141): < 4; Percent Effect [2]: -4.19%; Percent Effect [3]: 2.7%; Percent Effect [4]: 6.66%; Percent Effect [5]: -1.14%; Percent Effect (Trypanosoma cruzi): 0%; Percent Effect ([6]; 33.3 µM): 4.17%; Percent Effect [7]: -3.47%; Percent Effect (Homo sapiens): 5.63%; Percent Effect [8]: 8.91%; Percent Effect [9]: 8.54%; Percent Effect [10]: -4.16%

Q: With `CN(C)C(=O)[C@@H]1CCO[C@@H]2CCN(Cc3ccccc3)C[C@@H]21` as the compound, how does the Percent Effect [2] read?
A: -1.18%

Q: What about the Percent Effect [3] of the same compound?
A: 2.7%

Q: And the Percent Effect [4]?
A: -0.272%

Q: And the Percent Effect [5]?
A: -1.07%

Q: And the Percent Effect (Trypanosoma cruzi)?
A: -6.45%

Q: And the Percent Effect ([6]; 30 µM)?
A: -1.62%

Q: And the Percent Effect ([6]; 33.3 µM)?
A: 2.92%

Q: And the Percent Effect [7]?
A: 20.5%

Q: And the Percent Effect (Homo sapiens)?
A: 10%

Q: And the Percent Effect [8]?
A: 7.92%

Q: What about the Percent Effect [9] of the same compound?
A: 8.54%

Q: What about the Percent Effect [10] of the same compound?
A: -0.0601%

Q: How did the PXC50 ([1]; BOTTOM -1.512370452, HILLSLOPE 1.01203919, MAX_EFFECT 54.40140845, TOP 92.97919978) turn out when `CN(CC1CC1)c1ccc2ccc(C(=O)NCCN3CCOCC3)cn12` was run?
A: 4.18

Q: And the PXC50 ([1]; BOTTOM -1.802135636, HILLSLOPE 1.091019119, MAX_EFFECT 56.05700713, TOP 88.72898538)?
A: 4.23

Q: And the Percent Effect [2]?
A: 0.0454%

Q: What about the Percent Effect [3] of the same compound?
A: 6.49%

Q: And the Percent Effect [5]?
A: -2.21%

Q: And the Percent Effect (Trypanosoma cruzi)?
A: 2.06%

Q: And the Percent Effect ([6]; 33.3 µM)?
A: 2.28%

Q: And the Percent Effect [7]?
A: 0.944%

Q: And the Percent Effect (Homo sapiens)?
A: 29.3%

Q: And the Percent Effect [8]?
A: 34.8%

Q: What about the Percent Effect [9] of the same compound?
A: 15%

Q: What about the Percent Effect [10] of the same compound?
A: -2.15%
